{"source": "PubChem BioAssay (NCATS)", "note": "Results filed as inconclusive are left out. Calls of active or inactive are those of the source. Calls follow the shape of the dose curve; as a rule, active = well fitted curve in either direction with a large enough effect (not every such curve was filed as active); inconclusive = small, poorly fitted or top-dose-only effect, or another doubt; inactive = flat fitted curve, though single readings scatter."}
{"biological_target": "Mitogen-activated protein kinase 10 (Mus musculus) (UniProt Q61831)", "assay": "JNK3 AlphaScreen Assay (AID 530);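 also: kinase came from lysate of stimulated human HepG2 cells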", "conditions": "JNK3 lysate, c-Jun phosphorylation; series mostly up to 25.6 µM", "from_the_text": "NIH Chemical Genomics Center [NCGC]\nNIH Molecular Libraries Screening Centers Network [MLSCN]\nThe c-jun N-terminal kinase (JNK) family are serine/threonine protein kinases that phosphorylate c-jun, a component of the transcription factor […] (AP-1). JNK kinases are members of the mitogen-activated protein kinase family including the extracellular regulated kinases and p38 kinases. Three JNK genes (JNK 1, 2, and 3) have been identified in humans so far. JNK1 and JNK2 have a broad distribution and JNK3 is primarily found in neuronal tissues and cardiac myocytes.\nJNK3 has been under consideration as a target for the treatment of neurodegenerative disorders. […] JNK pathway is also involved in pathological process in a mouse model of Parkinson's disease (Xia et al., 2001).\nGiven these potential tissue distributions and links to neuroprotection, JNK3 inhibitors should provide useful investigational tools to study the role of this kinase in several diseases including, arthritis, stroke, myocardial infarction, ischemic injury and Parkinson's disease.\nA homogeneous AlphaScreen is developed to measure the activity of JNK3. AlphaScreen is a two bead-based proximity-dependent chemical energy transfer luminescent assay platform. The phosphorylation of a biotinylated c-jun substrate by JNK3 can be detected with an antibody raised against phosphorylated c-jun. This process brings streptavidin donor beads and Protein-A acceptor beads to within a proximity range of <200 nm, and subsequently lead a chemical luminescent reaction upon exciting donor beads with 680 nm laser excitation light. Inhibition of JNK3 activity by small molecules and subsequent decrease in the antibody binding to biotinylated c-jun could attenuate or abolish this chemical luminescent reaction.\nYang DD, Kuan CY, Whitmarsh AJ, Rincon M, Zheng TS, Davis RJ, Rakic P and Flavell RA (1997) Absence of excitotoxicity-induced apoptosis in the hippocampus of mice lacking the Jnk3 gene. Nature 389:865-870. [PMID: 9349820]\nHerdegen T, Claret FX, Kallunki T, Martin-Villalba A, Winter C, Hunter T, and Karin M (1998) Lasting N-terminal phosphorylation of c-Jun and activation of c-Jun N-terminal kinases after neuronal injury. J.Neurosci. 18:5124-5135. [PMID: 9651196]\nXia XG, Harding T, Weller M, Bieneman A, Uney JB and Schulz JB (2001) Gene transfer of the JNK interacting protein-1 protects dopaminergic neurons in the MPTP model of Parkinson's disease. Proc.Natl.Acad.Sci.U.S.A. 98:10433-10438.\nNCGC Assay Protocol Summary:\nGST-cJun (1-79) (Stratagene, La Jolla CA, #205145) was biotnylated by PerkinElmer (PerkinElmer-BioSignalInc. Montreal, Canada) and was detectable by the streptavidin Donor beads. Anti-(phospho)cJun (Ser73) antibody was from UpState (Charlottesvilles, VA, #06-659). JNK3-containing lysates were generated from HepG2 cells and pre-activated by interleukin1-beta and tumor necrosis factor alpha. All reagents were stored at -20 C before using. Phosphorylated biotinylated-GST-cJun was recognized by Anti-(phospho)cJun (Ser73) antibody and this process brings acceptor and donor beads together. Therefore JNK3 phosphorylation of cJun can be measured by Alpha reading by EnVision (PerkinElmer, Boston, MA).\nThe composition of kinase buffer was (in mM) 20 tris- HCl (pH 7.6) 10 MgCl2, 1 DTT, and 0.1 Na3VO4 and 0.01% Tween-20. Beads were diluted in detection buffer containing (in mM) 20 tris-HCl (pH 7.7), 20 NaCl and 80 EDTA and 0.3% BSA. The assay was performed at room temperature. All compounds were screened as titrations from 0.6 nM to 46 uM final concentration. The assay was performed in 1536-well format (white solid bottom and untreated) as follows:\nSequence,Parameter,Value,Description\n1,Reagent,3 uL,Biotin-GST-cJun, Anti-(phospho)cJun and pre-activated JNK3-containing lysates\n2,Compound,23 nL,Final concentration was 0.6nM to 46uM\n3,Time,15 minutes,Room Temperature\n4,Reagent,1 uL,ATP final concentration 10uM\n6,Reagent,0.5 uL,2ng/well bead mixture\n[…]"}
{"smiles": "O=c1ccc2ccccc2o1", "outcome": "inactive"}
{"smiles": "CC(C)NC[C@@H](O)COc1cccc2ccccc12", "outcome": "inactive"}
{"smiles": "Nc1nc2ncc(CNc3ccc(C(=O)N[C@@H](CCC(=O)O)C(=O)O)cc3)nc2c(=O)[nH]1", "outcome": "inactive"}
{"smiles": "CC(C)N=C(N)/N=C(\\N)Nc1ccc(Cl)cc1", "outcome": "inactive"}
{"smiles": "CCOC(=O)n1ccn(C)c1=S", "outcome": "inactive"}
{"smiles": "CNCCC=C1c2ccccc2CCc2ccccc21", "outcome": "inactive"}
{"smiles": "COC1=CC(=O)C[C@@H](C)[C@]12Oc1c(Cl)c(OC)cc(OC)c1C2=O", "outcome": "inactive"}
{"smiles": "Oc1ccc(O)cc1", "outcome": "inactive"}
{"smiles": "C[C@@H]1CN(CCCn2c3ccccc3c3ccccc32)C[C@H](C)N1", "outcome": "inactive"}
{"smiles": "CCCCCCc1ccc(O)cc1O", "outcome": "inactive"}
{"smiles": "C[C@H]1[C@H](NC(=O)/C(=N/OC(C)(C)C(=O)O)c2csc(N)n2)C(=O)N1S(=O)(=O)O", "note": "(stereo in doubt)", "outcome": "inactive"}
{"smiles": "CC(C)(Oc1ccc(Cl)cc1)C(=O)O", "outcome": "inactive"}
{"smiles": "CC(C)(C)CC(C)(C)c1ccc(OCCOCC[N+](C)(C)Cc2ccccc2)cc1", "outcome": "inactive"}
{"smiles": "CCCCOc1cc(C(=O)NCCN(CC)CC)c2ccccc2n1", "outcome": "inactive"}
{"smiles": "CCN1CCC[C@H]1CNC(=O)c1c(OC)ccc(Br)c1OC", "outcome": "inactive"}
{"smiles": "Oc1ccc(Cl)cc1Sc1cc(Cl)ccc1O", "outcome": "inactive"}
{"smiles": "CCn1cc(C(=O)O)c(=O)c2cnc(N3CCCC3)nc21", "outcome": "inactive"}
{"smiles": "Nc1cc(Cl)c(NC2=NCCN2)c(Cl)c1", "outcome": "inactive"}
{"smiles": "Cc1c(N(C)CS(=O)(=O)O)c(=O)n(-c2ccccc2)n1C", "outcome": "inactive"}
{"smiles": "NCCc1ccn[nH]1", "outcome": "inactive"}
{"smiles": "CC(=O)Oc1ccc(C(c2ccc(OC(C)=O)cc2)c2ccccn2)cc1", "outcome": "inactive"}
{"smiles": "C[N+]1(CCCCC[N+]2(C)CCCC2)CCCC1", "outcome": "inactive"}
{"smiles": "O=C(OCCOCCO)c1ccccc1Nc1cccc(C(F)(F)F)c1", "outcome": "inactive"}
{"smiles": "COc1cc(-c2ccc(=O)[nH]n2)ccc1OC(F)F", "outcome": "inactive"}
{"smiles": "COc1cccc2c1C(=O)c1c(O)c3c(c(O)c1C2=O)C[C@@](O)(C(=O)CO)C[C@@H]3O[C@H]1C[C@H](N)[C@H](O)[C@H](C)O1", "outcome": "inactive"}
{"smiles": "NC(=NCCCCCCN=C(N)/N=C(\\N)Nc1ccc(Cl)cc1)/N=C(\\N)Nc1ccc(Cl)cc1", "outcome": "inactive"}
{"smiles": "CN1[C@@H]2CC[C@H]1CC(OC(=O)c1c[nH]c3ccccc13)C2", "note": "(stereo not given in full)", "outcome": "inactive"}
{"smiles": "Oc1c(Cl)cc(Cl)cc1Sc1cc(Cl)cc(Cl)c1O", "outcome": "inactive"}
{"smiles": "O=C1CCC(c2ccc(-n3ccnc3)cc2)=NN1", "outcome": "inactive"}
{"smiles": "C=C(CC)C(=O)c1ccc(OCC(=O)O)c(Cl)c1Cl", "outcome": "inactive"}
{"smiles": "CN1CCN(CCCN2c3ccccc3Sc3ccc(S(=O)(=O)N(C)C)cc32)CC1", "outcome": "inactive"}
{"smiles": "Nc1ccc(C(=O)O)cc1", "outcome": "inactive"}
{"smiles": "C1CCc2nnnn2CC1", "outcome": "inactive"}
{"smiles": "CCCCOc1ccc(OCCCN2CCOCC2)cc1", "outcome": "inactive"}
{"smiles": "Cc1cc(N)c2cc(NC(=O)Nc3ccc4nc(C)cc(N)c4c3)ccc2n1", "outcome": "inactive"}
{"smiles": "CCCCCCC[N+](CC)(CC)CCCCc1ccc(Cl)cc1", "outcome": "inactive"}
{"smiles": "O=C1c2ccccc2C(=O)C1c1ccccc1", "outcome": "inactive"}
{"smiles": "Cc1ccnc(NS(=O)(=O)c2ccc(N)cc2)n1", "outcome": "inactive"}
{"smiles": "CN1CCN(C(c2ccccc2)c2ccccc2)CC1", "outcome": "inactive"}
{"smiles": "CC/C(=C(/CC)c1ccc(O)cc1)c1ccc(O)cc1", "outcome": "inactive"}
